Source: PubChem BioAssay (Tox21)
Records with an inconclusive call do not appear. Active and inactive are the calls of the source. Unless noted, calls come from the whole dose curve; as a rule, active = well fitted curve in the direction sought with a large enough effect in the repeat runs; inconclusive = weak or mixed curves; inactive = no such curve, though single readings can be large; an effect the other way counts as inactive or inconclusive.

Experiments:
[1] = qHTS assay to identify small molecule agonists of the hypoxia (HIF-1) signaling pathway - cell viability counter screen (AID 1224844; calls by dose curve; note: nearly all actives have a fitted effect of over 50% in size; note: potency is the fitted concentration of half-maximal effect)
How it was run: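 Same wells as the HIF-1 reporter screen; ME-180 cells carrying HRE-bla, 17 hr treatment at 37C; CellTiter-Glo luminescence read after 30 min at room temperature.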

[2] = qHTS assay to identify small molecule agonists of the hypoxia (HIF-1) signaling pathway (AID 1224846; active = well fitted activation curve with a large enough effect in the signal ratio in the repeat runs, not every such curve was filed as active; the % refers to the signal ratio)
How it was run: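 In ME-180 cells bearing an HRE-bla construct, 17 h treatment with DMSO-dissolved compounds at 37C was followed by CCF4-AM loading to quantify reporter induction.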

[3] = qHTS assay to identify small molecule agonists of H2AX - cell viability counter screen (AID 1224847; calls by dose curve; note: top concentration of the series differs between compounds; nearly all actives have a fitted effect of over 30% in size)
How it was run: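 Compounds tested at 15 concentrations were incubated 3 hr at 37C with wild-type CHO-K1 cells; cellular ATP-based luminescence (CellTiter-Glo) indicated viability.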

[4] = qHTS assay to identify small molecule antagonists of the estrogen related receptor (ERR) signaling pathway from Tox21 library (AID 1224848); note: nearly all actives have a fitted effect of over 50% in size; note: potency is the fitted concentration of half-maximal effect
How it was run: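 First, 2,000 ERR cells per well were plated and held 6 h at 37 C/5% CO2. Next, compounds in DMSO were pinned in and left 18 h at 37 C. Finally, ONE-Glo was added and luminescence read after 30 min at room temperature.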

[5] = qHTS assay to identify small molecule agonists of the estrogen related receptor (ERR) signaling pathway from Tox21 library (AID 1224849; calls by dose curve; note: nearly all actives have a fitted effect of over 15% in size); settings: ERR reporter cell line, ONE-Glo luciferase, 18 h; at 92.4 µM (top of the series) unless noted
How it was run: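 Reporter cells (ERR, NTP source) treated with Tox21 10K compounds 18 h, 37 C. Readout: ONE-Glo luminescence, 30 min RT.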

[6] = qHTS RealTime-Glo MT Cell Viability Assay in HepG2 cells - 24 hour (AID 1224867); note: nearly all actives have a fitted effect of over 50% in size; note: potency is the fitted concentration of half-maximal effect
How it was run: (§1)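 Cell number in HepG2 cultures estimated from NanoLuc luminescence generated by metabolic reduction of a prosubstrate by living cells. The homogeneous, nonlytic format allowed repeated reads at 0, 8, 16, 24, 32 and 40 h of compound exposure.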

[7] = qHTS RealTime-Glo MT Cell Viability Assay in HEK293 cells - 32 hour (AID 1224868); note: nearly all actives have a fitted effect of over 50% in size; note: potency is the fitted concentration of half-maximal effect
How it was run: (§2)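 Homogeneous bioluminescent viability format in HEK293 cells (600 cells/well). Following 5 h at 37 C/5% CO2, 23 nL compound was pintooled; the signal was measured repeatedly during 40 h incubation.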

[8] = A CellTox Green Cytotoxicity Assay to monitor cytotoxicity in HEK293 cells - 0 hour (AID 1224869); note: nearly all actives have a fitted effect of over 50% in size
How it was run: (§3)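 Homogeneous no-lysis format: HEK293 cell suspension mixed with CellTox Green reagent, seeded, incubated 5 h at 37 C/5% CO2, then dosed by pintool with compound in DMSO.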

[9] = qHTS RealTime-Glo MT Cell Viability Assay in HepG2 cells - 40 hour (AID 1224870); note: nearly all actives have a fitted effect of over 50% in size; note: potency is the fitted concentration of half-maximal effect
How it was run: (§4)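 HepG2 cells mixed with RealTime-Glo MT reagents (NanoLuc plus cell-permeant prosubstrate) were seeded at 600 cells/well, incubated 5 h at 37 C/5% CO2, then pinned with compounds in DMSO; nonlytic luminescence tracked viability during 40 h treatment.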

[10] = A CellTox Green Cytotoxicity Assay to monitor cytotoxicity in HEK293 cells - 40 hour (AID 1224871); note: nearly all actives have a fitted effect of over 45% in size; note: potency is the fitted concentration of half-maximal effect
How it was run: as §3

[11] = qHTS RealTime-Glo MT Cell Viability Assay in HEK293 cells - 40 hour (AID 1224874); settings: RealTime-Glo luminescence; max response: hits give low values; note: nearly all actives have a fitted effect of over 50% in size; note: potency is the fitted concentration of half-maximal effect
How it was run: (§5)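 Measured as luminescence from the same continuously cultured HEK293 wells at successive time points (0, 8, 16, 24, 32, 40 h) after compound addition. Reagent present from seeding; dosing at 5 h; incubation 37 C.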

[12] = A CellTox Green Cytotoxicity Assay to monitor cytotoxicity in HEK293 cells - 24 hour (AID 1224875); note: nearly all actives have a fitted effect of over 45% in size; note: potency is the fitted concentration of half-maximal effect
How it was run: as §3

[13] = A CellTox Green Cytotoxicity Assay to monitor cytotoxicity in HepG2 cells - 16 hour (AID 1224876); note: nearly all actives have a fitted effect of over 45% in size; note: potency is the fitted concentration of half-maximal effect
How it was run: (§6)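 Fluorescent DNA-binding dye, 600 HepG2 cells/well, 5 h preincubation then compound in DMSO; same plates read at 0–40 h, 37 C.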

[14] = qHTS RealTime-Glo MT Cell Viability Assay in HepG2 cells - 32 hour (AID 1224877); note: nearly all actives have a fitted effect of over 55% in size
How it was run: as §1

[15] = A CellTox Green Cytotoxicity Assay to monitor cytotoxicity in HepG2 cells - 24 hour (AID 1224878); note: nearly all actives have a fitted effect of over 45% in size; note: potency is the fitted concentration of half-maximal effect
How it was run: as §6

[16] = A CellTox Green Cytotoxicity Assay to monitor cytotoxicity in HepG2 cells - 40 hour (AID 1224879); note: nearly all actives have a fitted effect of over 40% in size; note: potency is the fitted concentration of half-maximal effect
How it was run: as §6

[17] = qHTS RealTime-Glo MT Cell Viability Assay in HEK293 cells - 0 hour (AID 1224880); note: nearly all actives have a fitted effect of over 45% in size; note: potency is the fitted concentration of half-maximal effect
How it was run: as §5

[18] = qHTS assay to identify small molecule agonists of H2AX (AID 1224845; active = well fitted activation curve with a large enough effect in the signal ratio in the repeat runs, not every such curve was filed as active; the % refers to the signal ratio; note: potency is the fitted concentration of half-maximal effect)
How it was run: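 Wild-type CHO-K1 cells plated overnight, then exposed 3 hr at 37C to compounds at 15 concentrations (0.76% DMSO). Lysed, then HTRF anti-pH2AX(S139)-cryptate/anti-H2AX-d2 detection after 24 hr at room temperature; emissions 665 and 620 nm.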

[19] = qHTS RealTime-Glo MT Cell Viability Assay in HEK293 cells - 16 hour (AID 1224872)
How it was run: as §2

[20] = qHTS RealTime-Glo MT Cell Viability Assay in HepG2 cells - 8 hour (AID 1224873); note: nearly all actives have a fitted effect of over 55% in size
How it was run: as §4
% is set by controls: 0 for no effect and ±100 for the full control effect.

Nc1nc(N)c(-c2ccccc2)s1
inactive: Potency [1] | outcome [2] | Potency [3] | Potency [4] | activity change, positive = activation [5] 3.26% [at 42.5 µM] | Potency [6] | Potency [7] | Potency [8] | Potency [9] | Potency [10] | max response [11] 5.71% | Potency [12] | Potency [13] | Potency [14] | Potency [15] | Potency [16] | Potency [17]

CN(C)C/C=C(/c1ccc(Br)cc1)c1cccnc1
inactive: Potency [1] | Potency [18] | Potency [3] | Potency [6] | Potency [7] | Potency [8] | Potency [9] | Potency [10] | Potency [19] | Potency [20] | max response [11] 2.35% | Potency [12] | Potency [13] | Potency [14] | Potency [16] | Potency [17]

CC(=O)[C@@]1(O)CC[C@H]2[C@@H]3C[C@H](C)C4=CC(=O)CC[C@]4(C)[C@H]3CC[C@@]21C
active: Potency [4] 23.7 µM | Potency [11] 19 µM | Potency [17] 6.74 µM
inactive: Potency [1] | Potency [18] | Potency [3] | activity change, positive = activation [5] -36.6% [at 42.5 µM] | Potency [6] | Potency [8] | Potency [9] | Potency [10] | Potency [20] | Potency [12] | Potency [13] | Potency [14] | Potency [15] | Potency [16]

Oc1ccc(O)c2c(O)cccc12
inactive: Potency [1] | Potency [18] | Potency [3] | Potency [4] | activity change, positive = activation [5] 1.72% | Potency [7] | Potency [8] | Potency [9] | Potency [10] | max response [11] -0.428% | Potency [12] | Potency [13] | Potency [14] | Potency [16] | Potency [17]

CN(C)CC/C=C1\c2ccccc2COc2ccccc21
inactive: Potency [1] | Potency [18] | Potency [3] | Potency [6] | Potency [7] | Potency [8] | Potency [9] | Potency [10] | Potency [19] | Potency [20] | max response [11] 3.53% | Potency [12] | Potency [13] | Potency [15] | Potency [17]

O=C(CC(=O)c1ccccc1)c1ccccc1
active: activity change, positive = activation [5] 58.5%
inactive: Potency [1] | outcome [2] | Potency [3] | Potency [4] | Potency [6] | Potency [7] | Potency [8] | Potency [10] | Potency [19] | max response [11] -4.39% | Potency [12] | Potency [13] | Potency [14] | Potency [15] | Potency [16] | Potency [17]

CC(=O)SCc1ccco1
inactive: Potency [1] | Potency [18] | Potency [3] | Potency [6] | Potency [7] | Potency [8] | Potency [9] | Potency [10] | Potency [19] | max response [11] 13.4% | Potency [12] | Potency [14] | Potency [15] | Potency [16] | Potency [17]

CCCCC(CC)COCCCN (stereo not drawn)
inactive: Potency [1] | Potency [18] | activity change, positive = activation [5] -26.6% | Potency [6] | Potency [8] | Potency [9] | Potency [10] | Potency [20] | Potency [12] | Potency [13] | Potency [14] | Potency [17]

CCC(C)N(C)C(=O)c1cc2ccccc2c(-c2ccccc2Cl)n1 (stereo not drawn)
inactive: Potency [1] | Potency [18] | Potency [3] | Potency [6] | Potency [8] | Potency [9] | Potency [10] | Potency [12] | Potency [13] | Potency [14]
active: Potency [15] 25.2 µM | Potency [17] 31.7 µM

CNCC[C@@H](Oc1ccccc1C)c1ccccc1
inactive: Potency [1] | Potency [18] | Potency [3] | activity change, positive = activation [5] -15.2% [at 42.5 µM] | Potency [6] | Potency [7] | Potency [8] | Potency [9] | Potency [10] | Potency [19] | Potency [20] | max response [11] -5.29% | Potency [12] | Potency [14] | Potency [15] | Potency [16]

Nc1ccc(C(=O)Nc2ccccc2N)cc1
inactive: outcome [2] | Potency [3] | Potency [4] | Potency [6] | Potency [8] | Potency [10] | Potency [20] | Potency [12] | Potency [17]
active: Potency [1] 12 µM | activity change, positive = activation [5] 21.9% [at 42.5 µM] | Potency [9] 13.4 µM

C=CC(=O)OCC(C)OCC(C)OCC(C)OC(=O)C=C (stereo not drawn)
active: Potency [18] 101 µM | Potency [7] 43.6 µM | Potency [10] 54.9 µM | Potency [11] 43.6 µM | Potency [15] 54.9 µM | Potency [16] 49 µM
inactive: Potency [1] | Potency [8] | Potency [12] | Potency [13] | Potency [17]

O=S1(=O)c2cccc3cccc(c23)N1CCCN1CCN(c2ccc(F)cc2)CC1
inactive: Potency [1] | Potency [18] | Potency [3] | activity change, positive = activation [5] -30.2% [at 42.5 µM] | Potency [6] | Potency [8] | Potency [9] | Potency [10] | Potency [19] | Potency [20] | max response [11] -11.7% | Potency [12] | Potency [14] | Potency [17]

NC(N)=N/N=C/c1c(Cl)cccc1Cl
inactive: Potency [1] | Potency [18] | Potency [3] | Potency [4] | activity change, positive = activation [5] -17.6% [at 42.5 µM] | Potency [6] | Potency [8] | Potency [9] | Potency [10] | Potency [20] | max response [11] -22.8% | Potency [12] | Potency [13] | Potency [14]

NC(N)=NN=C(/C=C/c1ccc([N+](=O)[O-])o1)/C=C/c1ccc([N+](=O)[O-])o1
active: Potency [1] 8.49 µM | Potency [4] 2.66 µM | Potency [6] 1.69 µM | Potency [9] 1.51 µM | Potency [10] 8.49 µM | Potency [11] 0.848 µM | Potency [12] 10.7 µM | Potency [13] 3.79 µM | Potency [15] 2.13 µM | Potency [16] 1.69 µM
inactive: Potency [18] | activity change, positive = activation [5] -66.8% [at 42.5 µM] | Potency [8] | Potency [17]

O=C(O)[C@@H]1[C@H]2C[C@H]3c4[nH]c5ccccc5c4CCN3C[C@@H]2CC[C@@H]1O
inactive: Potency [1] | outcome [2] | Potency [3] | Potency [4] | activity change, positive = activation [5] 1.64% [at 42.5 µM] | Potency [6] | Potency [7] | Potency [8] | Potency [9] | Potency [10] | Potency [19] | Potency [20] | max response [11] 1.89% | Potency [12] | Potency [14] | Potency [17]
